Sampled rows, rich in hits. Any-hit rate of the full collection: about 1.5%.
Giardia kill = Giardia lamblia killing. hit rate 0.15% among 340,000. Giardia lamblia trophozoite viability. AID 540267. activity change, % at 7.66 µM, hits read low; in the data active = activity change below about -80%; inconclusive = between about -30% and that limit;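 note: parasites exposed to compound for two days anaerobically before the ATP read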
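Killing of trophozoites was scored by loss of ATP luminescence after a 48 hrs anaerobic exposure to compounds at 37 deg C, using 100 cells per well.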
TrxR1 inh = inhibitors of rat thioredoxin reductase 1. O89049. recombinant rTrxR1, NADPH fluorescence consumption, selenite substrate. hit rate 1% among 390,000. Potency, µM (series often up to 114 µM), inactives show at the highest dose activity change, negative = inhibition, actives largely listed as inhibitors; note: potency is the fitted concentration of half-maximal effect; nearly all actives have a fitted effect of over 65% in size
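Rat TrxR1 (90 nM in the dispensed reagent) was pre-reduced with 400 uM NADPH for 5 min at room temperature, then incubated with compound for 15 min. After 400 uM selenite was added, NADPH fluorescence (Ex 340/Em 450 nm) was followed for 8 min.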
FBPA coupling cs = counter-screen for Giardia aldolase inhibitors: coupling enzyme system | coupling enzyme system counterscreen, AmpLite Red fluorescence | activity change, negative = inhibition, % at 58.2 µM, hits read low | hit rate 0.67% among 290,000 | AID 2472; in the data active = activity change below about -30%
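Counterscreen lacking aldolase: glyceraldehyde-3-phosphate coupling-enzyme reagent preincubated 10 min at RT with compound (at 57.5 uM final), then substrate/coupling system with AmpLite Red added; fluorescence read at 525/598 nm after 20 min RT.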
GALK inh = galactokinase (human) inhibition; Purified GALK, Kinase-Glo residual ATP luminescence; hit rate 0.007% among 270,000; Potency, µM (top dose mostly 57.5 µM), for the others: top-dose activity change, negative = inhibition, usual class: inhibitors; note: potency is the fitted concentration of half-maximal effect
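Kinase-Glo Plus luminescence measured ATP left after a 1 h room-temperature reaction. The reaction used 5 nM GALK, 100 uM galactose and 35 uM ATP at pH 8.0 (20 mM HEPES, 5 mM MgCl2, 60 mM NaCl, 1 mM DTT, 0.01% BSA).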
TrxR1 substrate = is turned over as a substrate by rat TrxR1. O89049. hit rate 0.01% among 390,000. Potency, µM (doses to about 114 µM), for the others: at the highest dose activity change, negative = substrate turnover. purified TrxR1 substrate turnover, NADPH consumption readout. AID 588456; note: potency is the fitted concentration of half-maximal effect; nearly all actives have a fitted effect of over 50% in size
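Rat TrxR1, dispensed at 90 nM, was prereduced with 400 uM NADPH (final) for 5 min at ~22 deg C, then incubated with compound 15 min before 400 uM selenite. A first-read NADPH fluorescence drop versus no-compound background flagged substrates.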
PI4K2A block = inhibitors of human PI4K2A; purified PI4K2A, ADP-Glo luminescence, 1 h; hits give low values; Q9BTU6; hit rate 0.13% among 420,000; activity change, negative = inhibition, % at 76.9 µM; AID 1346378; in the data active = activity change below about -50%; inconclusive = mostly about -30% to -49%;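 note: -100% = wells without enzyme as full effect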
Target sequence (Q9BTU6 whole entry, looked up): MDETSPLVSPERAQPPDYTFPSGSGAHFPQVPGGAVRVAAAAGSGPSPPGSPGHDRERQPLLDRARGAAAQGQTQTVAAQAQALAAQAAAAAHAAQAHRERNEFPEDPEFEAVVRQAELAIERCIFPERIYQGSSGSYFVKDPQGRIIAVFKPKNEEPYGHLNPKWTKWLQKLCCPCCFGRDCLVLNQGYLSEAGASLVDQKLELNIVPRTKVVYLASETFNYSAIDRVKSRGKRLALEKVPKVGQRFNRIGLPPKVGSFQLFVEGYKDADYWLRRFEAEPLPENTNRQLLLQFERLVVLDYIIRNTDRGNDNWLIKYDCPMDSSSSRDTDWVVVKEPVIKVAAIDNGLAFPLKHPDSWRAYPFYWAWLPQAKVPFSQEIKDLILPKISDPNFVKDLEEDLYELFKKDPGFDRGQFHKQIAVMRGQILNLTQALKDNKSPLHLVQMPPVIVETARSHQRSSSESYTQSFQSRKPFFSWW
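ADP-Glo luminescence measured ADP generated by PI4K2A enzyme (4 ug/mL before mixing) with 1.2 mM PI substrate (pre-mix) and 300 microM ATP (pre-mix). Tris pH7.5 buffer with MgCl2, Triton X-100; 1 h reaction at ambient temperature.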
* hit, by the source's call; [ ] = remark or other dose. Unless noted, calls come from the whole dose curve; as a rule, active = well fitted curve in the direction sought with a large enough effect; inconclusive = small, poorly fitted or top-dose-only effect, or another doubt; inactive = no such curve, though single readings can be large; an effect the other way counts as inactive or inconclusive. Unless noted, % is set by controls: 0 for no effect and ±100 for the full control effect.

For CN(C)/[N+]([O-])=N/Oc1cc(ON=[N+]([O-])N2CCN(c3ncccn3)CC2)c([N+](=O)[O-])cc1[N+](=O)[O-] the results were Giardia kill -4, TrxR1 inh inconclusive, FBPA coupling cs -2 and TrxR1 substrate -16%.
Screening Cc1nn2c(-c3ccco3)nnc2c2ccccc12 returned Giardia kill 4, TrxR1 inh 79µM*, FBPA coupling cs 0, GALK inh -3%, TrxR1 substrate -9% and PI4K2A block 3.
Screening O=[N+]([O-])c1c(Nc2ccccc2O)cc(Cl)c2nonc12 returned Giardia kill 13, TrxR1 inh 0.71µM*, FBPA coupling cs -4, GALK inh -3%, TrxR1 substrate -1% and PI4K2A block -10.
For C=CCn1c(O)c(CN2CCCCC2)c(C)c(C#N)c1=O the results were Giardia kill 2, TrxR1 inh -25%, FBPA coupling cs -33*, GALK inh 3%, TrxR1 substrate -2% and PI4K2A block -10.
Screening O=c1oc2ccccc2c2oc3cc(O)c(O)cc3c12 returned Giardia kill 12, TrxR1 inh -3%, FBPA coupling cs 4, GALK inh -1%, TrxR1 substrate 3% and PI4K2A block -12.
For Cc1ccc(NC(=O)c2cc(NC(=O)c3ccco3)ccc2N2CCOCC2)cc1 the results were Giardia kill -2, TrxR1 inh -3%, FBPA coupling cs -1, GALK inh 0%, TrxR1 substrate 3% and PI4K2A block -9.
Screening O=c1c(C(c2ccc(F)cc2)c2c(O)nc3n(c2=O)CCCS3)c(O)nc2n1CCCS2 returned Giardia kill 10, TrxR1 inh 14µM*, FBPA coupling cs 11, GALK inh 9%, TrxR1 substrate -4% and PI4K2A block 0.
`C[C@H]1Cc2c(-c3ccccc3)nc3c(c2CO1)CN(C(=O)c1cccnc1)CC3` gave FBPA coupling cs 3.
O=C(Sc1ccc(Cl)cc1)c1ccccn1 was read as Giardia kill -4, TrxR1 inh 1.1µM*, TrxR1 substrate -3% and PI4K2A block 2.
`CCCC(=Nc1ccc(N)cc1)C1=C(O)C(C(=O)OC)C(C)(C)CC1=O` (centres undefined) gave Giardia kill -5, TrxR1 inh inconclusive, FBPA coupling cs -41*, GALK inh 1%, TrxR1 substrate 1% and PI4K2A block inconclusive.
Screening CC(=O)C1=C(S(=O)(=O)c2ccc(C)cc2)CS(=O)(=O)C1 returned Giardia kill -6, TrxR1 inh 1.3µM*, FBPA coupling cs 4, GALK inh -3%, TrxR1 substrate -1% and PI4K2A block -9.
`Cc1ncc(CCl)c2c1OC(C)(C)OC2` gave Giardia kill -2, TrxR1 inh inconclusive, FBPA coupling cs -38*, GALK inh 0%, TrxR1 substrate 4%[57.1 µM] and PI4K2A block -1.
O=C(N/N=C/c1ccc(N2CCCCC2)o1)c1ccccc1 was read as Giardia kill -12, TrxR1 inh 2.8µM*, FBPA coupling cs -21, GALK inh 3%, TrxR1 substrate -3% and PI4K2A block -6.
For COc1cc(C=C2CCC/C(=C\c3ccc(O)c(OC)c3)C2=O)ccc1O the results were PI4K2A block 2.
`CC(C)CNS(=O)(=O)/C=C/c1cc2c(cc1CNC(=O)OC(C)(C)C)OCO2` gave PI4K2A block -2.
Screening OCCCNC(=S)Nc1ccc2nc(-c3ccccn3)c(-c3ccccn3)nc2c1 returned Giardia kill 2, TrxR1 inh inconclusive, FBPA coupling cs -33*, GALK inh -1%, TrxR1 substrate 12% and PI4K2A block -3.
For CC(=O)O[C@@H]1CC[C@@]2(C)[C@H](C1)[C@H](OC(C)=O)C[C@@H]1[C@@H]2C[C@H]2[C@@H]3CN4C[C@H](C)CC[C@H]4[C@H](C)[C@H]3CC[C@@]12O the results were FBPA coupling cs 1.
For COc1cc(C2C(C(=O)N3CCOCC3)=C(C)NC3=C2C(=O)CCC3)ccc1OC(C)=O (centres undefined) the results were Giardia kill -13, TrxR1 inh 6%, FBPA coupling cs -33*, GALK inh -1%, TrxR1 substrate 57% and PI4K2A block 0.
Screening Cc1cccc2sc(NNC(=O)c3cc(=O)c4ccccc4o3)nc12 returned Giardia kill -13, TrxR1 inh -18%, FBPA coupling cs -8, GALK inh 1%, TrxR1 substrate -5% and PI4K2A block -5.
Screening O=C1C(=O)c2c(C(=O)c3ccccc3)coc2-c2ccccc21 returned Giardia kill -5, TrxR1 inh -8%, FBPA coupling cs -80*, GALK inh 3%, TrxR1 substrate -16% and PI4K2A block -12.
For OCCCCNc1cccc2ccccc12 the results were Giardia kill -2, TrxR1 inh 38%[57.1 µM], FBPA coupling cs -41*, GALK inh -3%, TrxR1 substrate 305% and PI4K2A block -1.
`O=S(=O)(Nc1ccc2cn[nH]c2c1)c1ccc(Cl)cc1` gave Giardia kill 16, TrxR1 inh 11%, FBPA coupling cs -2, GALK inh 0%, TrxR1 substrate -4% and PI4K2A block 6.
CC(=O)c1cc(-c2cccc(C(C)C)c2)c(=O)n2c1CCC2 was read as PI4K2A block 1.
Screening CC(=O)Nc1cccc(NC(=O)CSc2ccc(-c3ccco3)nn2)c1 returned Giardia kill -4, TrxR1 inh 56µM*, GALK inh -2%, TrxR1 substrate -4% and PI4K2A block -20.
`FC(F)(F)c1nc2nc(Cl)c(Cl)nc2[nH]1` gave PI4K2A block 3.
`Nc1ccc(N2CCCCCC2)cc1` gave FBPA coupling cs -35* and GALK inh 2%.
`CCOc1ccccc1N1C(=O)c2ccccc2N/C1=C\N1CCN(C(=O)c2ccco2)CC1` gave Giardia kill 17, TrxR1 inh -21% and TrxR1 substrate 3%.
For Cc1ccc(S(=O)(=O)N(C)C)cc1NC(=O)c1cc(-c2ccco2)nc2ccccc12 the results were Giardia kill 2, TrxR1 inh 3.5µM*, GALK inh -1%, TrxR1 substrate 63% and PI4K2A block -13.
C(=C\c1ccc2ccccc2n1)/c1cccnc1 was read as TrxR1 inh 4% and TrxR1 substrate -5%.
For CCOC(=O)c1ccc(NC2=CC(=O)C(=O)c3ccccc32)cc1 the results were Giardia kill -12, TrxR1 inh 9%, GALK inh -3%, TrxR1 substrate -7% and PI4K2A block -25.
